# PubChem BioAssay (NCI)
# The panel holds about 83,000 compounds, 20% with a hit somewhere; the sample as a whole holds those more often.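 Step 1: grow cells in 96-well plates. Step 2: add test compound at a single concentration. Step 3: incubate 48 h. Step 4: record percent growth.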 A number with no mark means an inactive call. Active and inactive are the calls of the source. The calls were made as follows: active = growth percent below 10; inactive = the rest.
# Legend:
# Assay in all cases: NCI-60 one-dose screen, 48 h (100 = growth as untreated, 0 = no growth, -100 = all killed)
# Conditions in all cases: 10 µM unless noted
# [1] = tested on: SK-MEL-2 melanoma
# [2] = tested on: EKVX NSCLC
# [3] = tested on: SN12C renal
# [4] = tested on: UO-31 renal
# [5] = tested on: TK-10 renal
# [6] = tested on: ACHN renal
# [7] = tested on: CAKI-1 renal
# [8] = tested on: A498 renal
# [9] = tested on: CCRF-CEM leukemia
# [10] = tested on: MOLT-4 leukemia
# [11] = tested on: SR leukemia
# [12] = tested on: RPMI-8226 leukemia
# [13] = tested on: OVCAR-8 ovarian
# [14] = tested on: OVCAR-5 ovarian
# [15] = tested on: OVCAR-4 ovarian
# [16] = tested on: SK-OV-3 ovarian
# [17] = tested on: IGROV1 ovarian
# [18] = tested on: OVCAR-3 ovarian
# [19] = tested on: HS 578T breast
# [20] = tested on: NCI/ADR-RES ovarian
SMILES,growth [1],growth [2],growth [3],growth [4],growth [5],growth [6],growth [7],growth [8],growth [9],growth [10],growth [11],growth [12],growth [13],growth [14],growth [15],growth [16],growth [17],growth [18],growth [19],growth [20]
COP(=O)(OC)c1nnn(-c2cccc([N+](=O)[O-])c2)c1C,106%,106%,104%,84.5%,99%,106%,97.2%,101%,104%,101%,104%,103%,101%,104%,103%,123%,110%,111%,102%,103%
COC(=O)/C(CCC=C(C)C)=C1\[C@@H](OC(C)=O)C[C@@]2(C)[C@H]1CC(=O)[C@H]1[C@@]3(C)CCC(N4CCCC4)[C@@H](C)[C@@H]3CC[C@@]12C (stereo not given in full),105%,91.9%,89%,70.2%,102%,104%,106%,105%,78.2%,9.72% (active),56.3%,85.5%,95.7%,96.9%,97.5%,108%,102%,99.1%,89.1%,99.3%
COc1ccc(/C=C/C(=O)c2cc3c(N)c(C(=O)Nc4ccc(OC)cc4)sc3nc2C)cc1,15.4%,45.2%,31.6%,41%,40.8%,42.6%,24.8%,18.6%,19.9%,33.3%,11.8%,37.7%,7.03% (active),42.9%,53.5%,16.1%,33%,2.94% (active),8.09% (active),6.34% (active)
N=C(N)c1ccc(-c2ccc(-c3ccc(Cl)cc3)o2)o1,82.1%,68.3%,-58.9% (active),46%,72.1%,28.3%,54.2%,61.3%,-20.3% (active),-28.9% (active),-28.8% (active),-6.54% (active),-55.4% (active),3.3% (active),46.2%,81.2%,37.7%,-86.1% (active),78.6%,-50.6% (active)
O=c1oc2c(cnc3ccccc32)cc1-c1cccs1,108%,103%,98.4%,88.3%,106%,102%,88.9%,107%,103%,102%,103%,103%,100%,108%,100%,106%,99.7%,119%,99%,104%
CN(C)c1ccc(/C=C2/C=C(c3ccccc3)OC2=O)cc1,84.6%,109%,107%,73.7%,110%,97.1%,91.3%,95.8%,52.7%,49.7%,26.7%,84%,100%,108%,93.4%,93.9%,74.7%,73.7%,101%,73.1%
C#Cc1cccc(Oc2ccc(NC(=O)CCl)cc2)c1,61.8% [8.25 µM],82.3% [8.25 µM],37.6% [8.25 µM],52.8% [8.25 µM],93% [8.25 µM],70.1% [8.25 µM],36.9% [8.25 µM],102% [8.25 µM],2.35% [8.25 µM] (active),0.835% [8.25 µM] (active),13% [8.25 µM],23.9% [8.25 µM],31.4% [8.25 µM],74.3% [8.25 µM],7.96% [8.25 µM] (active),98.9% [8.25 µM],-71.6% [8.25 µM] (active),-76.8% [8.25 µM] (active),80.7% [8.25 µM],71.1% [8.25 µM]
CCSC1=CC(=O)c2ccccc2C1=O,94.2%,92.8%,82.8%,27%,89%,3.01% (active),32.2%,97.8%,-6.88% (active),5.83% (active),37.6%,45.7%,49.4%,116%,-95.2% (active),95.6%,59.5%,-26.7% (active),94.8%,71.8%
COc1cc2c3c(c1O)-c1ccccc1[C@@H]1OC(=O)N(CC2)[C@H]31,97.6%,104%,101%,88.5%,104%,106%,95.4%,92.9%,74.1%,96.8%,98.2%,99.2%,97.8%,116%,105%,106%,114%,115%,102%,104%
COc1cc2c3c(n(CCCCNCCCn4c5c(c6cc(OC)c(OC)cc6c4=O)C(=O)c4cc6c(cc4-5)OCO6)c(=O)c2cc1OC)-c1cc2c(cc1C3=O)OCO2,114%,90.3%,102%,84.1%,100%,95%,93.3%,103%,101%,96.5%,66.6%,105%,101%,98.6%,102%,96.3%,95%,98.7%,104%,98.6%
CC(=O)Nc1c(Cl)cc(Cl)c2c1Cc1cc([N+](=O)[O-])ccc1-2,105%,59.4%,80.3%,91.1%,99.4%,82.3%,84.5%,102%,89.7%,87%,47.9%,87.1%,74.8%,108%,9.59% (active),87.3%,91.2%,80.5%,65.4%,83.5%
CC1CN=C(c2cccc(-c3ccc(-c4ccccc4)o3)c2)N1 (stereo not given),-69.7% (active),37.2%,32.2%,-0.664% (active),30.1%,-21.8% (active),5.69% (active),25.7%,-13.4% (active),-16.5% (active),-9.42% (active),-26.3% (active),33.7%,-5.49% (active),43.1%,18.4%,31%,10.6%,17.4%,28.3%
COc1ccc(-c2cc(-c3cc(OC)c(OC)c(OC)c3)c(C#N)c(=O)n2CCCCCC(=O)NO)cc1,102%,91.3%,89.2%,62.4%,106%,88.3%,79.9%,54%,85.7%,96.6%,78.2%,72.8%,87%,108%,100%,122%,101%,101%,85.2%,96.1%
O=C(NCc1ccccc1O)c1cccc2ccccc12,86.4%,82.1%,64.9%,51.5%,98.5%,72.4%,91.9%,56%,101%,79%,64.9%,38.6%,89.8%,108%,72.7%,89.5%,62%,56.4%,66.5%,79.2%
